In PubChem BioAssay (NCATS) one finds Potency and outcome data, which are given here for 18 compounds.

Inconclusive results are not listed. Entries that show only a call come without a potency. Calls of active or inactive are those of the source. Calls follow the shape of the dose curve; as a rule, active = well fitted curve in the direction sought with a large enough effect; inconclusive = small, poorly fitted or top-dose-only effect, or another doubt; inactive = no such curve, though single readings can be large; an effect the other way counts as inactive or inconclusive.
Also: nearly all actives have a fitted effect of over 70% in size.

Sequence of Luciferin 4-monooxygenase (Photinus pyralis) (P08659 whole entry, looked up): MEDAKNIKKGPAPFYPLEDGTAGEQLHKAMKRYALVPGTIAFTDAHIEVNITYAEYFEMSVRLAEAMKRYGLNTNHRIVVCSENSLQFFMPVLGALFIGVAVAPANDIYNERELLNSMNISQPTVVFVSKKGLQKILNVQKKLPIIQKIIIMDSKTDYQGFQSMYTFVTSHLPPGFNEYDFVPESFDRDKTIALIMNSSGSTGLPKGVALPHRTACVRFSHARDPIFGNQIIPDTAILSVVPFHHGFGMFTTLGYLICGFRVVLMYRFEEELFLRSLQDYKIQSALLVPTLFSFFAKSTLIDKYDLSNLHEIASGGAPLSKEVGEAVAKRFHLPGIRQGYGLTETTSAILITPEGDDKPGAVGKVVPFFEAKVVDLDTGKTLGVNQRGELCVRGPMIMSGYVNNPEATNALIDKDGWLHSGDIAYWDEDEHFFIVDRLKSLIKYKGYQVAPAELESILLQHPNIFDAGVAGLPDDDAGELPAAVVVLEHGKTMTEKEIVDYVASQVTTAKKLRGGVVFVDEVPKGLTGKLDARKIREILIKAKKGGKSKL

One assay deals with Luciferin 4-monooxygenase (Photinus pyralis) (UniProt P08659). The assay is described as follows: Biochemical firefly luciferase enzyme assay for NPC (AID 624030).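 Also: purified P. pyralis luciferase at 10 nM with luciferin and ATP substrate.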 The settings on record: purified P. pyralis luciferase, luminescence, 5 min; series mostly up to 58.6 µM. In a few lines:
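Counter-screen for direct inhibition of the luciferase enzyme by approved-drug library compounds, run at 10 nM enzyme in 50 mM Tris acetate (final). Luminescence was read within 5 min of enzyme-buffer addition and normalized to PTC124 versus DMSO (0%).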
On to `Nc1ccccc1C(=O)O`, for which the Potency result is “inactive”. On the same count and under the same terms, the entry for `O=C1c2ccccc2C(=O)c2ccccc21` is “inactive”; for `CCC(C)(C)c1ccc(O)cc1` it is “inactive”; for `COP(=S)(OC)SCN1C(=O)c2ccccc2C1=O` it is “inactive”. The same measure, in the same setting: the entry for `NC(=O)CS(=O)C(c1ccccc1)c1ccccc1` (stereo not drawn) is “inactive”. Take `CC(C)(C)NCC(O)c1cc(Cl)c(N)c(C(F)(F)F)c1` (stereo not drawn): the Potency entry was “inactive”. Still for that read-out and setting: the entry for `CN1C[C@H](C(=O)N[C@]2(C)O[C@@]3(O)[C@@H]4CCCN4C(=O)[C@H](Cc4ccccc4)N3C2=O)C=C2c3cccc4[nH]cc(c34)C[C@H]21` is “inactive”; for `Nc1nc(N)nc(NC2CC2)n1` it is “inactive”.

Turning to `CN1C(=O)NC(=O)C(C)(C2=CCCCC2)C1=O` (stereo not drawn), the Potency result is “inactive”. For the compound `CCOP(=S)(OCC)Oc1ccc2c(C)c(Cl)c(=O)oc2c1`, the Potency result was “inactive”.

Turning to `CCC1(c2ccccc2)C(=O)N(COC)C(=O)N(COC)C1=O`, the Potency result was “inactive”. On the same count and under the same terms, the entry for `COP(=S)(OC)Oc1ccc(S(=O)(=O)N(C)C)cc1` is “inactive”.

For `CN1C(=O)CC(=O)N(c2ccccc2)c2cc(Cl)ccc21`, the Potency result is “inactive”. With `NNc1ccccc1`, the Potency result was “inactive”.

For the compound `C=CCN1C[C@H](C)N([C@H](c2ccc(C(=O)N(CC)CC)cc2)c2cccc(OC)c2)C[C@H]1C`, the Potency result is “inactive”. `CCC1(CC)C(=O)C=CNC1=O`: the Potency result is “inactive”. On to `COc1cc(OC)c(OC)cc1C=O`, for which the Potency entry is “inactive”.

On to `O=C1CN=C(c2ccccc2)c2cc([N+](=O)[O-])ccc2N1`, for which the Potency entry is “inactive”.

Test system in the next assay: not listed separately
The assay is described as follows: S16 Schwann cell viability assay (CellTiter-Glo assay) (AID 624031).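 Also: cellular ATP luminescence as a viability measure.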 As to conditions: S16 rat Schwann cells viability, 24 h; series mostly up to 57.5 µM. In a few lines: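 Native S16 Schwann cells (rat), serum-containing medium, overnight attachment then 24 h drug exposure at 37 °C/5% CO2. CellTiter-Glo ATP signal; normalized to cell-free and vehicle wells.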
Background: In ATP-based viability assays light output follows the ATP content of the culture.
Take `Nc1ccccc1C(=O)O`: the result was inactive. Still for that read-out and setting: the value for `O=C1c2ccccc2C(=O)c2ccccc21` was “inactive”; that for `CCC(C)(C)c1ccc(O)cc1` was “inactive”; that for `COP(=S)(OC)SCN1C(=O)c2ccccc2C1=O` was “inactive”. As for `NC(=O)CS(=O)C(c1ccccc1)c1ccccc1` (stereo not drawn), the compound was classed as inactive. Still for that read-out and setting: the entry for `CC(C)(C)NCC(O)c1cc(Cl)c(N)c(C(F)(F)F)c1` (stereo not drawn) is “inactive”; for `Nc1nc(N)nc(NC2CC2)n1` it is “inactive”.

As to `CN1C(=O)NC(=O)C(C)(C2=CCCCC2)C1=O` (stereo not drawn), the outcome was inactive. The same measure, in the same setting: the entry for `CCOP(=S)(OCC)Oc1ccc2c(C)c(Cl)c(=O)oc2c1` is “inactive”. In the case of `CCC1(c2ccccc2)C(=O)N(COC)C(=O)N(COC)C1=O`, the compound was classed as inactive. With `COP(=S)(OC)Oc1ccc(S(=O)(=O)N(C)C)cc1`, the compound was classed as inactive.

Consider `CN1C(=O)CC(=O)N(c2ccccc2)c2cc(Cl)ccc21`, for which the compound was classed as inactive. Same read-out and setting: the value for `NNc1ccccc1` was “inactive”; that for `CCC1(CC)C(=O)C=CNC1=O` was “inactive”; that for `O=C1CN=C(c2ccccc2)c2cc([N+](=O)[O-])ccc2N1` was “inactive”.
